# From PubChem
# Hits are enriched below; roughly 2.4% of the tested compounds scored in any of these assays.
# FEN1 inh: qHTS Assay for the Inhibitors of Human Flap endonuclease 1 (FEN1) | Potency, µM (highest dose often 114 µM), for inactives: at the top dose activity change, negative = inhibition, actives largely listed as inhibitors | hit rate 0.35% among 390,000 | AID 588795, 2011 | P39748 | Recombinant FEN1 flap cleavage, fluorescence, 15 min; further: on the % scale 0 is the no-effect control and ±100 the full control effect; nearly all actives have a fitted effect of over 65% in size
# Target sequence (P39748 whole entry, looked up): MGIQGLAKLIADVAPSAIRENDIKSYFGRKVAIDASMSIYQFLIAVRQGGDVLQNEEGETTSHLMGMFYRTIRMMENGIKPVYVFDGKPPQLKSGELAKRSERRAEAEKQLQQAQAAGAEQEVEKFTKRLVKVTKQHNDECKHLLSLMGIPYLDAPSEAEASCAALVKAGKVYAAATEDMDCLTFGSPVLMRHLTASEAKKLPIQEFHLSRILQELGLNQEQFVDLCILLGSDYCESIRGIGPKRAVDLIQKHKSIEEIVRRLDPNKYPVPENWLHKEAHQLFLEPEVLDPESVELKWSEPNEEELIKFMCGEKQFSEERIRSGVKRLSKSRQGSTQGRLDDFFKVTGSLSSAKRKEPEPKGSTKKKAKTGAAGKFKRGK
#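 Concentration–response screening of FEN1 (10 nM): 15 min compound preincubation at room temperature, reaction started with 50 nM substrate and read at 0 and 15 min. Corrected, normalized data were fitted by a four-parameter Hill equation.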
# Pol iota inh: qHTS for Inhibitors of Polymerase Iota; Pol iota fluorescent replication assay, 10 min; hit rate 1% among 390,000; DNA polymerase iota (Homo sapiens), Q9UNA4; Potency, µM (series often up to 115 µM), for the others: at the top dose activity, negative = inhibition, usual class: inhibitors; AID 588590, 2011
#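 Pol iota at 10 nM preincubated 15 min with compounds at room temperature; reaction started with fluorescent substrate, 50 nM final. Fluorescence read kinetically at 0 and 10 min; buffer-only wells as negative control.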
# Pol kappa inh: qHTS for Inhibitors of Polymerase Kappa; DNA polymerase kappa (Homo sapiens), Q9UBT6; purified Pol kappa, fluorescent DNA synthesis assay, 10 min; Potency, µM (top dose mostly 107 µM), without a hit: at the top dose activity, negative = inhibition, usual class: inhibitors; hit rate 0.53% among 400,000; AID 588579, 2011; further: on the % scale 0 is the no-effect control and ±100 the full control effect
#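 Readout: fluorescence, taken kinetically at 0 and 10 min. Conditions: 10 nM Pol kappa, 15 min RT compound preincubation, 50 nM substrate final. Controls: enzyme-free buffer wells.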
# WRN inhibitor: qHTS for Inhibitors of WRN Helicase | Bifunctional 3'-5' exonuclease/ATP-dependent helicase WRN (Homo sapiens), Q14191 | WRN helicase unwinding, fluorescent forked duplex, kinetic | Potency, µM (series often up to 114 µM), inactives show at the highest dose activity change, negative = inhibition, usual class: inhibitors | hit rate 0.46% among 360,000; further: on the % scale 0 is the no-effect control and ±100 the full control effect; nearly all actives have a fitted effect of over 55% in size
#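 Fluorescence dequenching readout, ex 525 nm/em 598 nm, kinetic mode: forked duplex DNA (100 nM final) with adjacent fluorophore and quencher unwound by WRN (20 nM final) with 2 mM ATP. Compound preincubation 15 min, room temperature.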
# Pol beta inh: qHTS Assay for Inhibitors of DNA Polymerase Beta | P06746 | Pol beta primer extension/strand displacement, fluorescence kinetic | Potency, µM (series often up to 114 µM), for the others: at the top dose activity change, negative = inhibition, hits mostly inhibitors | hit rate 1.3% among 340,000; further: on the % scale 0 is the no-effect control and ±100 the full control effect
#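 Pol beta (10 nM) and compounds were preincubated 15 min at room temperature, then 50 nM substrate (final) started primer extension/strand displacement. Reads were taken at 0 and 10 min; concentration-response data were fitted to a four-parameter Hill equation.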
# Pol eta inh: qHTS for Inhibitors of Polymerase Eta. hit rate 1.2% among 390,000. Potency, µM (doses to about 114 µM), for the others: top-dose activity change, negative = inhibition, most hits filed as inhibitors. recombinant Pol eta, fluorescent DNA replication assay; further: on the % scale 0 is the no-effect control and ±100 the full control effect
#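 Pol eta at 10 nM preincubated with compounds 15 min at room temperature; reaction started with fluorescent substrate (50 nM final) and read kinetically at 0 and 10 min.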
# Active calls of the source: *; ? = inconclusive; nt = no result shown; ! = a repeat was not active; [ ] = dose if it differs, or a comment. The call rests on the fitted dose curve; in most records, active means well fitted curve in the direction sought with a large enough effect; inconclusive means small, poorly fitted or top-dose-only effect, or another doubt; inactive means no such curve, though single readings can be large; an effect the other way counts as inactive or inconclusive. Potency means the concentration at half of the fitted maximal effect.
SMILES,FEN1 inh,Pol iota inh,Pol kappa inh,WRN inhibitor,Pol beta inh,Pol eta inh
CC(=O)Nc1ccc(S(=O)(=O)NCCC(=O)OCC(=O)N2CCN(C(=O)c3ccco3)CC2)cc1,-1.7%,44.7µM*,-32.1%,?,44.7µM*,?
CC(C)(C)c1ccc(/C=C/C(=O)Nc2ccncc2)cc1,-14.7%,8.1%,1.1%,-4.7%,?,-23.9%
CCOc1ccc(C(=O)Nc2c(C)nc(Nc3ccccc3)nc2Nc2ccccc2)cc1OCC,?,70.8µM*,-20.1%,nt,14.8%,-13.7%
Cc1cnc2c(C)ccc(C)c2c1/C=C/c1ccc(N(C)C)cc1,0.3%,-11.4%,-0.6%,nt,nt,nt
Cc1cccc(OCCn2c(SCC(N)=O)nc3ccccc32)c1,9.2%,-4.6%,3.7%,nt,1.0%,-19.7%
Oc1cc(NCCN2CCOCC2)cc2cccnc12,-6.4%,7.08µM*,-10.1%,nt,nt,-8.9%
CC(=O)c1c(C)[nH]c2ccc(OCC(O)CNCCc3ccccc3)cc12 (configuration not stated),1.3%,10.9%,-13.6%,nt,nt,nt
Cc1ccc(NC(=O)Cn2ncc(Cl)c(Cl)c2=O)cc1S(=O)(=O)N1CCCCC1,-11.7%,50.1µM*,?,-8.3%,nt,-10.8%
Oc1cc(O)c2c(c1)O[C@H](c1ccc(O)c(O)c1)[C@H](O)C2,14.8%,89.1µM*,89.1µM*!,-6.2%,3.2%,-5.9%
O=C1C=C(O)CC(c2cccs2)C1 (configuration not stated),5.7%,?,-39.4%,-18.3%,28.2µM*,-28.4%
Cc1ccc(-n2nc3ccc(NC(=O)c4ccco4)cc3n2)cc1,3.3%,?,-41.5%,-18.9%[57.1 µM],25.1µM*,?
O=C(O)c1c[nH]c2ccc(S(=O)(=O)N3CCN(c4ccc(F)cc4)CC3)cc2c1=O,?,?,?,-29.5%,20µM*,89.1µM*
CCOC(=O)c1cccc(NC(=O)c2ccc3snnc3c2)c1,12.3%,5.2%,0.8%,nt,23.1%,-9.8%
COc1ccccc1CNC(=O)c1cccc(-c2ccccc2OC)n1,nt,nt,-14.1%,nt,nt,nt
Nc1nnc(CC(=O)N/N=C/c2cccc([N+](=O)[O-])c2)s1,-4.7%,12.3%,-4.3%,-36.7%,29.9%,-20.3%
Cc1ccc(S(=O)(=O)NCC(c2ccc(N(C)C)cc2)N2CCc3ccccc32)cc1C (configuration not stated),12.9%,17.2%,4.6%[60.1 µM],nt,0.2%,-16.8%
COc1cccc(CNC(=O)C2CCN(C(=O)N3CCOc4ccc(Cl)cc43)CC2)c1OC,-2.8%,17.4%,-13.5%,nt,9.1%,-8.7%
O=[N+]([O-])c1ccc(-c2nc(Nc3ccc(O)cc3)c3ccccc3n2)cc1,-5.1%,25.4%,-0.1%,-5.1%[57.1 µM],-27.9%,-1.8%
O=C(CCc1nc2sc3c(c2c(=O)[nH]1)CCCC3)NCCOc1ccccc1,-1.1%,?,-22.8%,-17.2%,nt,?
CC1Cc2ccccc2N1C(=O)COC(=O)c1ccc([N+](=O)[O-])o1 (configuration not stated),28.2µM*,?,-7.7%,-17.9%,nt,?
O=C1CC(=O)CC(c2ccco2)C1,4.0%,?,?,-6.6%,?,17.8µM*
O=C(c1cccc(N2C(=O)C3CC=CCC3C2=O)c1)N1CCN(c2ccccc2)CC1 (configuration not stated),17.0%,-9.4%[58.9 µM],-4.1%,9.2%,44.7µM*,-20.3%
Cn1c(SCC(=O)c2cc(Cl)c(Cl)s2)nnc1-c1ccco1,-21.0%,15.8µM*,31.6µM*,?,20µM*,?
COc1ccc(CCn2c3c(c(=O)[nH]c2=S)CN(Cc2ccccc2)CN3)cc1OC,-2.1%,?,-16.9%,nt,nt,nt
CCOc1cc(/C=C(\C#N)c2nc3ccccc3[nH]2)ccc1OC(C)C(=O)O (configuration not stated),-1.4%,-12.8%,-11.2%,-18.1%,4.0%,-5.5%
